Screens from PubChem BioAssay.
A selection: hits, their analogues and other compounds. The true share with any hit is near 2.3%.
M1 PAM: positive allosteric modulators of human M1 muscarinic receptor | CHO-K1 hM1, Fluo-8 calcium fluorescence, ACh EC20; 0% = ACh EC20, 100% = maximal ACh | 360,000 tested, 0.088% active | activation, % at 3 µM; in the data active means activation above about 19%, passing the limit was not always enough
Target sequence (P11229 whole entry, looked up): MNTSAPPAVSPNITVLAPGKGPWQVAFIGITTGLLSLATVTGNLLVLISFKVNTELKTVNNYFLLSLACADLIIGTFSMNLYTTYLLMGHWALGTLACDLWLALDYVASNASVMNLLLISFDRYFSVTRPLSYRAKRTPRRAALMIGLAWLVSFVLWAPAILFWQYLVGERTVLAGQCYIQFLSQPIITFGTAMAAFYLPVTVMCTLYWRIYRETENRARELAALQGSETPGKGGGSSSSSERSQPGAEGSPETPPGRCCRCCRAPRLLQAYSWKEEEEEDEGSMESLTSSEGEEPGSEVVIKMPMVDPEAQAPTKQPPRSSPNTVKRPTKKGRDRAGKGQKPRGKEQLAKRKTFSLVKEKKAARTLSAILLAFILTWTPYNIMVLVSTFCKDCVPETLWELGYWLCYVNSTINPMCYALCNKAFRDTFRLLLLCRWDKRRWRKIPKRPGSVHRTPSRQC
M1 PAM parental: M1 PAM counterscreen hit in parental CHO-K1 cells; ATP EC20, Fluo-8 calcium fluorescence; 0% at ATP EC20, 100% at ATP max; activation, % at 3 µM; 360,000 tested, 0.02% active; AID 602247;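 active means activation above the run cutoff, the mean activation of all test compounds plus 3 SD, cut at about 40% in these data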;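 further: peak over basal fluorescence ratio in a 140 s read after ATP addition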
M1 ag parental: counter-screen for M1 agonists: effect in parental CHO-K1 cells; Fluo-8 calcium fluorescence; scaled to maximal ATP response, vehicle zero; activation, % at 3 µM; 360,000 tested, 0.48% active; AID 602248; in the data active means activation above about 15%;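 further: untransfected CHO-K1 host cells lacking M1 receptor as counterscreen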
CHRM1 antagonist: human CHRM1 antagonism. CHO-K1 hM1, Fluo-8 calcium fluorescence, ACh EC80 antagonist. inhibition, % at 3 µM. 360,000 tested, 1.3% active;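 active means percent inhibition above its own plate's cutoff, namely the mean of that plate's compound wells plus 3 SD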;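 further: peak over basal fluorescence ratio during 140 s after agonist addition; 0% = ACh EC80 plus DMSO and 100% = DMSO alone without agonist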
M1 ag: agonists of human M1 muscarinic receptor; CHO-K1 hM1, Fluo-8 calcium fluorescence, agonist mode; 0% DMSO, 100% acetylcholine EC100; activation, % at 3 µM; 360,000 tested, 0.33% active;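 active means activation above the run's mean compound activation plus 3 SD, cut at about 16% in these data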;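 further: peak over basal fluorescence ratio within a 140 s kinetic read after compound addition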
CHO-K1 Ca antag: nonselective inhibitor or artifact in parental CHO-K1 cells; 360,000 tested, 0.6% active; inhibition, % at 3 µM; ATP-induced calcium, Fluo-8 fluorescence; AID 602250;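 active means inhibition above a per-plate cutoff, the plate's mean sample inhibition plus 3 SD, cut at about 24% in these data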;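 further: 0% = DMSO plus EC80 ATP and 100% = DMSO alone without ATP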
An asterisk follows results filed as active; nt = no result given.

SMILES	M1 PAM	M1 PAM parental	M1 ag parental	CHRM1 antagonist	M1 ag	CHO-K1 Ca antag
CC1(C(=O)NS(=O)(=O)C2CC2)CCCN(C(=O)c2cccs2)C1 (stereo not drawn)	8	7	0	-8	-1	-2
O=C1c2[nH]nc(-c3ccccc3O)c2C(c2ccc(F)cc2)N1Cc1ccco1 (stereo not drawn)	7	26	1	-3	1	-8
Cc1cc(C(=O)Nc2cccc(-c3ccc(N4CCOCC4)nn3)c2)ccc1[N+](=O)[O-]	-17	-9	5	35*	-3	18
CC12CCC(=O)N1C(C(=O)NNC(=O)COc1ccc(Br)cc1)CS2 (stereo not drawn)	-11	-31	0	33*	-2	17
CCOc1ccc(S(=O)(=O)N2CCN(C(=O)c3cc(C4CC4)nn3-c3ccccc3)CC2)cc1	-26	9	0	69*	-7	66*
O=C1CCCN1CCCNc1nc(NCc2cccs2)nc2ccsc12	-33	-12	56*	68*	69*	22
CC1=C(C)CC(C(=O)NC2CCCC2)C(C(=O)O)C1 (stereo not drawn)	10	15	1	-7	0	-5
COC(=O)c1cc2c(ccn2-c2ccc(F)cc2)n1Cc1ccc(OC(C)=O)cc1	7	29	21*	-7	-1	-7
CCCCn1c(N)c(N(CC(C)C)C(=O)Cc2ccc(S(=O)(=O)N3CCOCC3)s2)c(=O)[nH]c1=O	-4	12	5	11	17*	-10
COc1ccc(C(=O)C2CCCN(C3Cc4ccccc4C3)C2)cc1OC (stereo not drawn)	-27	-10	0	90*	-9	2
CCOc1ccccc1N(C(=O)Nc1cccc(Cl)c1)C1=NC(C)CS1 (stereo not drawn)	7	20	7	-4	-10	2
CCc1nc2ccc(C(=O)Nc3cccc(OCC(=O)N(C)C)c3)cn2c1N(C)Cc1cc2ccccc2s1	-25	-4	8	50*	-1	9
O=C(CNCCO)N1N=C(c2cccs2)CC1c1cccs1 (stereo not drawn)	7	8	0	-9	-16	-16
CSc1ccc(/C=C/C(=O)c2c(O)cc(C)oc2=O)cc1	-3	5	1	5	0	4
Cc1ccc(OCC(=O)Nc2ccc(N3CCCC3)cc2)cc1C	-22	6	0	21	-9	-7
CCN=C1SC(C(=O)Nc2ccc(OC)cc2)CC(=O)N1CC (stereo not drawn)	-20	1	5	32*	-1	19
c1ccc(CN2CCN(CCOCCOc3ccc4c(c3)CCC4)CC2)cc1	-19	4	13	29*	-3	-11
O=C(O)c1ccc(-n2c(=O)c3ccccc3c3ccccc3c2=O)cc1	-12	-16	0	11	-3	31*
C=CCn1c(SC(C)CC)nc(O)cc1=O (stereo not drawn)	3	0	6	-12	4	1
CCC(C(=O)N1CCN(Cc2ccc3c(c2)OCO3)CC1)n1c(=O)[nH]c2ccccc2c1=O (stereo not drawn)	-3	3	1	11	-4	-4
Cc1cc(C(=O)NCCCN2CCN(C3CCCCC3)CC2)n(-c2ccccc2)n1	0	8	-1	7	36*	13
Cc1cc(S(=O)(=O)Nc2ccc(C(=O)NCC(c3ccccc3)N(C)C)cc2)ccc1F (stereo not drawn)	-8	-3	2	13	-5	6
CCCN(Cc1cc2ccccc2[nH]c1=O)C(=O)c1cccc([N+](=O)[O-])c1	18	-14	0	-22	0	1
COc1cc(C2=NOC(C(=O)NCc3cccs3)C2)cc(OC)c1OC (stereo not drawn)	4	-11	2	-4	1	0
O=C(COc1ccc(S(=O)(=O)N2CCOCC2)cc1)NCCN1CCOCC1	-1	-1	1	3	-1	-10
SMILES	M1 PAM	M1 PAM parental	M1 ag parental	CHRM1 antagonist	M1 ag	CHO-K1 Ca antag
Cc1ccc(C(=O)NNC(=S)NC(=O)c2ccccc2)cc1	-27	-31	70*	52*	52*	27*
CCC(=O)N/N=C/c1ccc(-c2ccc([N+](=O)[O-])cc2)o1	6	16	2	-8	-3	-3
CC1=Nc2ccccc2/C1=C/c1sc(=N)n(-c2nccs2)c1O	-12	-2	12	34*	8	25*
COc1ccccc1NS(=O)(=O)c1cccc(NC(=O)Nc2cccc(Cl)c2)c1	-10	-12	12	19	-3	34*
CCN(CC)c1ccc(C(=O)O)cc1	-5	-13	0	10	-6	25*
Fc1ccc(-[n+]2nc(Nc3ccccc3)sc2-c2c(Cl)cccc2Cl)cc1	-20	2	15*	22	-2	-7
CC(=O)c1ccc(N2CCN(C(=O)/C=C/c3ccc(S(=O)(=O)NCc4ccco4)cc3)CC2)cc1	-16	-3	10	39*	-3	5
COc1ccc(COc2cc(-c3cccc(OC)c3)nc3ccc(NC(=O)c4ccc(C)cc4)cc23)cc1	-6	8	3	14	-2	-6
CC1CCN(S(=O)(=O)c2cc(C(=O)N3CCN(c4ccccc4)CC3)ccc2Br)CC1	-15	-2	7	23	-3	21
O=C(Nc1ccccn1)c1ccc2c(c1)S(=O)(=O)c1ccccc1C2=O	17	4	-1	-19	-2	1
CC1CCC(NC(=O)COC(=O)CCC(=O)c2ccc(Cl)s2)CC1 (stereo not drawn)	10	17	1	-22	-1	-12
CCCn1ncc(CN2CCCC(C(=O)c3cccc(OC(C)C)c3)C2)c1C (stereo not drawn)	-25	25	2	99*	-7	-12
Cc1ccc(C(=O)NC(=S)NNC(=O)c2ccccc2O)cc1	-5	3	0	8	-1	-11
CC(=O)N1CC(C)Sc2ccc(S(=O)(=O)NC(C)c3ccccc3)cc21 (stereo not drawn)	0	-2	8	4	3	4
O=S(=O)(c1ccccc1)N1CCN(S(=O)(=O)c2ccccc2)C1	-2	-1	1	2	-3	1
CC(C)(C)N(Cc1ccccc1)C(=O)c1ccc(Br)o1	4	6	0	-5	-7	-14
FC(F)(F)c1cccc(CNC(=S)Nc2ccccc2)c1	-2	-8	3	-3	0	27*
OCC1(Cc2ccccc2F)CCCN(CCc2ccccc2)C1 (stereo not drawn)	-25	-9	0	31*	-10	-2
C(=C\c1ccccc1)/CN1CCN(C(c2ccnc3ccccc23)c2nnnn2C2CCCCC2)CC1 (stereo not drawn)	-26	15	0	17	-7	-20
Nc1c(C(=O)CSc2n[nH]c(-c3ccccc3Br)n2)c(=O)[nH]c(=O)n1C1CC1	-6	7	1	11	-4	-6
COc1cc(NC(=O)c2cc3cccc(OC)c3o2)cc(C(=O)Nc2cccc(C(F)(F)F)c2)c1	-7	4	1	14	-2	2
COCCN(C(=O)CSc1nc2ccccc2c(=O)n1CC(C)C)c1c(N)n(Cc2ccccc2)c(=O)[nH]c1=O	15	16	20*	-9	-10	1
CC(C)COC(=O)NCCOC(=O)Nc1cccc(Cl)c1	-16	6	9	25*	4	24*
